# HEK293 tox: Cytotoxic Profiling in HEK 293 Cell Line of Diverse Libraries Using Quantitative High-Throughput Screening; HEK 293 viability, ATP luminescence (CellTiter-Glo), 48-72 h; Potency, µM (doses to about 115 µM), without a hit: at the highest dose activity change, negative = cytotoxicity, actives largely listed as inhibitors; hit rate 6.6% among 94,000; AID 1345083, 2018; note: nearly all actives have a fitted effect of over 60% in size
#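 CellTiter-Glo luminescence (cellular ATP) was read after 48 or 72 hr of compound exposure at 37 degree Celsius. Cells were HEK 293 plated at 250 cells/well.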
# NIH3T3 tox: Cytotoxic Profiling in NIH 3T3 Cell Line of Diverse Libraries Using Quantitative High-Throughput Screening; NIH 3T3 viability, CellTiter-Glo ATP luminescence, 48-72 h; Potency, µM (doses to about 96.7 µM), without a hit: at the top dose activity change, negative = cytotoxicity, usual class: inhibitors; hit rate 4.3% among 94,000; note: nearly all actives have a fitted effect of over 55% in size
#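 Cytotoxicity was measured by CellTiter-Glo ATP luminescence after 48 or 72 h compound exposure at 37 °C. Mouse NIH 3T3 fibroblasts were seeded at 400 cells/well and dosed by 23 nL pin transfer.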
# Luciferase inh: Firefly luciferase inhibition profiling of diverse chemical library using quantitative high-throughput screening; purified P. pyralis luciferase, luminescence, biochemical; Potency, µM (titrated, usually from 115 µM), hits mostly inhibitors; hit rate 2.5% among 76,000; note: nearly all actives have a fitted effect of over 65% in size
# Target sequence (P08659 whole entry, looked up): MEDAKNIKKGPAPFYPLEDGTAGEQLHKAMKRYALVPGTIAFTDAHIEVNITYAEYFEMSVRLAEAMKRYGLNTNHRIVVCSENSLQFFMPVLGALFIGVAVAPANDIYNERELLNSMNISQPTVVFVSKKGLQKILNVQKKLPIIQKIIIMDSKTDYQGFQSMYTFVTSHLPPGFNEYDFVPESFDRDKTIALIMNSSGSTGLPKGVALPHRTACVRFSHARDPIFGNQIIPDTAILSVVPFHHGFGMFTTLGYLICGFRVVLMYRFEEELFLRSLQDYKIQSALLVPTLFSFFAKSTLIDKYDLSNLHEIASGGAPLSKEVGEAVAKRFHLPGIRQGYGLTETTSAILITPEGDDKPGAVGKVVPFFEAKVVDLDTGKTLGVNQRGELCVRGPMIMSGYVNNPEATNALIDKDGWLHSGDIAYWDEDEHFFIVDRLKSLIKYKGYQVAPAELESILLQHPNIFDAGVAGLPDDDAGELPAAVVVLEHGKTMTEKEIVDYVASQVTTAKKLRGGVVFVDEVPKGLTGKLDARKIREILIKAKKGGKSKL
#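 FLuc 10nM, D-luciferin 10uM, ATP 10uM, Mg acetate 10mM, Tris acetate pH 7.5, Tween/BSA; cpd qHTS; enzyme added last; CCD luminescence.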
# hNpr1 antagonist: Natriuretic polypeptide receptor (hNpr1) antagonism - Primary qHTS. Atrial natriuretic peptide receptor 1 (Homo sapiens), P16066. HEK293 hNpr1 GloSensor cGMP, ANP-stimulated luminescence. Potency, µM (titrated, usually from 46.3 µM), without a hit: at the top dose activity change, negative = inhibition, most hits filed as inhibitors. hit rate 1.6% among 76,000. AID 1347048, 2019; calls by dose curve; note: nearly all actives have a fitted effect of over 60% in size
#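 HEK293 cells stably expressing human Npr1 and cGMP GloSensor pGS-40F, loaded 2 h with 2% GloSensor reagent, given compound 30 min at room temperature. Luminescence read before and 20 min after 0.1 nM hNppA.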
# * = called active by the depositor; i = inactive; ? = inconclusive; nt = no result given; [ ] = dose if it differs, or a comment. Only some compounds are listed: those with a hit (about 11% of all), similar ones and a draw of the others. Unless noted, calls come from the whole dose curve; as a rule, active = well fitted curve in the direction sought with a large enough effect; inconclusive = small, poorly fitted or top-dose-only effect, or another doubt; inactive = no such curve, though single readings can be large; an effect the other way counts as inactive or inconclusive. % is set by controls: 0 for no effect and ±100 for the full control effect; potency is the fitted concentration of half-maximal effect.
SMILES,HEK293 tox,NIH3T3 tox,Luciferase inh,hNpr1 antagonist
CCOc1ccc(CC(=O)NC2CCN(c3cc(-c4cccs4)[nH]n3)C2)cc1 (centres undefined),44.7µM*,15.8µM*,i,0.0%
COc1ccc(C(=O)NC2CCN(C(=O)c3ccc(-c4cncnc4)cc3)CC2)cc1,-15.1%,-11.9%,nt,nt
O=C1COc2ccc(-c3cc(F)cc(F)c3)nc2CN1Cc1ccccc1F,89.1µM*,?,i,1.3%[70.6 µM]
CC(C)(C)C(=O)NC1CCN(c2ccnc3ccnn23)C1 (centres undefined),-18.3%[172 µM],-29.3%[138 µM],nt,nt
O=C1[C@@H]2C[C@@H](CN2Cc2ccc(Cl)cc2)Oc2ccccc2N1CC1CC1,89.1µM*,89.1µM*,i,-29.7%[70.6 µM]
Cc1nn(-c2ccccc2)c2c1C(C(C)C)N(C1CCN(C(=O)N3CCOCC3)C1)C2=O (centres undefined),79.4µM*,?,nt,nt
CCN(CC)Cc1nc(C2(O)CCN(Cc3ccccc3C(F)(F)F)CC2)cs1,89.1µM*,?,i,8.3%[70.6 µM]
COc1cc2ncnc(N3CC4CCC(C3)N4CC(F)(F)F)c2cc1OC,-7.1%,?,nt,nt
COc1ccc([C@H]2C[C@@H](O)[C@@H](O)[C@@H]2NCc2ccc(Cl)cc2)cc1,100µM*,?,i,-20.9%[70.6 µM]
O=C(Nc1ccc(F)cc1)C1CCN(c2nc3ncccc3o2)CC1,2.7%,-14.0%,nt,nt
N#Cc1cccc(C(=O)N2CCC3(CCC3N3CCOCC3)CC2)c1 (centres undefined),-0.3%,-17.8%,nt,nt
Cc1cccc(-n2nc(C)c(CCC(=O)N3CCSCC3)c2Oc2ccccc2)c1,44.7µM*,?,i,-25.3%
COc1cccc(C(=O)N2CCC3(CC2)CCC(O)(CN(C)C)CC3)c1,2.4%,-11.0%,nt,nt
Cc1c(Cl)cccc1NC(=O)Nc1cccc(-c2nnc3n2CCCC3)c1,-17.7%,-0.6%,i,0.4%
COc1ccc(C(=O)N2CCn3c(nn(-c4ccc(OC)cc4)c3=O)C2)cc1,-5.5%,?,nt,nt
Nc1cccc(C(=O)NCC2CCN(Cc3cc(F)cc(F)c3)C2)c1 (centres undefined),-17.3%,-0.4%,i,0.9%
Cc1ccc(C2Cn3nnc(C(=O)N4CCC(C(=O)NCc5ccc(F)cc5F)CC4)c3CO2)cc1 (centres undefined),-1.3%,i,?,-2.4%
COc1ccc(Nc2ncc(-c3cccnc3)c3c2OCC3)cc1,?,?,12.6µM*,12.0%[70.6 µM]
COc1ccc(CN(C)Cc2cccc(C(F)(F)F)c2)cc1,?,-9.1%[138 µM],nt,nt
Cc1c(-c2ccccc2F)[nH]c2ccc(CNS(=O)(=O)C3CC3)cc12,35.5µM*,?,?,?
O=C(NCCn1ccn2nc(-c3ccc(F)cc3)cc2c1=O)c1cccc(Cl)c1,-43.1%,-26.5%,i,?
O=C(NC1CCCC1)c1cccc2c1CCN2S(=O)(=O)c1ccccc1F,?,35.5µM*,i,?
Cn1ncc2c(C(=O)NCCc3c[nH]c4ccccc34)cc(-c3ccc(C(F)(F)F)cc3)nc21,?,39.8µM*,nt,nt
CC(C)CN1CCC[C@H]1c1nc(-c2ccnc(N3CCOCC3)c2)no1,89.1µM*,?,i,-6.4%[70.6 µM]
CN(C(=O)[C@@H]1C[C@@H](c2ccc(F)cc2)N([S+](=O)([O-])c2ccccc2)C1)c1ccccc1,?,35.5µM*,i,-25.0%[70.6 µM]

# High-throughput results: PubChem, National Center for Advancing Translational Sciences (NCATS)
